HTR5A inv ag – HTR5A inverse agonism, opioid heterodimer counter-screen. HTR5A cell line, luminescence. inhibition, % at 9.3 µM. actives 0.083% (n = 340,000); in the data active means inhibition mostly above about 23%, no sharp cut-off; inactive means mostly below about 18%;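 further: 0% = cells with DMSO and 100% = no-cell wells with DMSO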
HTR5A ag ctr – HTR5A agonism, opioid heterodimer counter-screen. P47898. HTR5A agonist assay, luminescence, cell-based. activation, % at 9.3 µM. actives 0.61% (n = 340,000). AID 504692; in the data active means activation mostly above about 9.5%, no sharp cut-off; inactive means mostly below about 7.6%;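 further: 0% = cells with vehicle only and 100% = reference agonist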
m5-HT2A agonist – agonists of mouse serotonin 5-HT2A receptor (HTR2A) | P35363 | CHO-K1 mHTR2A beta-arrestin complementation, luminescence; percent of 30 µM serotonin response | activation, % at 7.6 µM | actives 0.66% (n = 360,000) | AID 624169;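 active means activation above a run cutoff, the mean activation of all tested compounds plus 3 SD, cut at about 14% in these data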;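 further: 0% = plate median of compound wells and 100% = 30 µM serotonin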
Target sequence (P35363 whole entry, looked up): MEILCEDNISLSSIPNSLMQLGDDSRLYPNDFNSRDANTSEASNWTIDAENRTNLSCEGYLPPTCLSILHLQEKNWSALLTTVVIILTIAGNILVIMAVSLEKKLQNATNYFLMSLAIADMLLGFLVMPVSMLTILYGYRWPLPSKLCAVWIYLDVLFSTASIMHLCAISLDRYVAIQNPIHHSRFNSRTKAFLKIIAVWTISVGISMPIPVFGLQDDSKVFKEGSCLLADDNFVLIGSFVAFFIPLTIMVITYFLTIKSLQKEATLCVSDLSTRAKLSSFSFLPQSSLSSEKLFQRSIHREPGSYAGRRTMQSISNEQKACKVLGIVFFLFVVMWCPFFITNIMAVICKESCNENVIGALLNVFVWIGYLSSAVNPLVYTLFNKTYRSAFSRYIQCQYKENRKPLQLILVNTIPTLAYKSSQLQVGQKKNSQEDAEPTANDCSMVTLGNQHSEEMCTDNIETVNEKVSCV
OPRM1-OPRD1 inv – mu-delta opioid heterodimer inverse agonism; inhibition, % at 9.3 µM; P35372+P41143; cell-based MOR-DOR heterodimer luminescence; actives 0.21% (n = 340,000); in the data active means inhibition above about 22%, passing the limit was not always enough;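 further: 0% = cells with DMSO and 100% = wells without cells with DMSO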
MOR-DOR ag – agonists of human mu-delta opioid receptor heterodimerization. P35372+P41143. cells, OPRM1-OPRD1 heterodimerization, luminescence. activation, % at 9.3 µM. actives 0.3% (n = 340,000); in the data active means activation above about 18%;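 further: 0% = vehicle-treated cells and 100% = reference agonist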
OPRM1 ag – OPRM1 agonism in mouse HTR2A counterscreen | shares compounds with m5-HT2A agonist | U2OS OPRM1 beta-arrestin PathHunter, luminescence; DMSO 0%, DAMGO 9.3 µM 100% | activation, % at 9.3 µM | actives 5.3% (n = 2,300) | AID 624380;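 active means mean activation above the mean of DMSO-only wells plus 3 SD, cut at about 0.5% in these data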
HTR2A ag conf – confirmation of mouse HTR2A serotonin receptor agonists. shares compounds with m5-HT2A agonist. CHO-K1 PathHunter beta-arrestin recruitment, luminescence; DMSO 0%, 30 µM serotonin 100%. activation, % at 7.6 µM. actives 19% (n = 2,300);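 active means mean activation across triplicates above the hit threshold derived in the original primary screen, cut at about 15% in these data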
* = called active by the depositor; · = no result given. An excerpt weighted towards active compounds, which were near 1.6% of everything screened.

SMILES	HTR5A inv ag	HTR5A ag ctr	m5-HT2A agonist	OPRM1-OPRD1 inv	MOR-DOR ag	OPRM1 ag	HTR2A ag conf
COc1ccccc1NC(=O)c1ccc(-c2ccc(Br)cc2)o1	-1	1	31*	4	-1	0	-3
C[C@H](CO)N1C[C@H](C)[C@@H](CN(C)Cc2ccc(Cl)c(Cl)c2)Oc2c(NC(=O)Cc3ccccc3)cccc2C1=O	-33	6	-2	-22	4	·	·
Cc1ccc(N(C)S(=O)(=O)c2cccc(C(=O)N3CCN(Cc4ccccc4)CC3)c2)cc1	-20	5	-5	7	-2	·	·
CC(CN1CCCCC1)C(=O)NNC(=O)C12CC3CC(CC(C3)C1)C2 (stereo not drawn)	4	-2	16*	12	-3	0	-3
COc1ccc(N2CC(C(=O)Nc3ccc(S(=O)(=O)N4CCCCC4)cc3)CC2=O)cc1 (stereo not drawn)	4	-2	8	10	-2	·	·
Cc1cccc(CN2CCN(c3ncccn3)CC2)c1	-1	2	37*	-4	1	-1	93*
COc1ccc(Br)cc1CN1CCN(c2ncccn2)CC1	3	-1	0	3	-1	·	·
COc1cccc(-c2n[nH]nc2C2=CC(=O)C[C@H](c3ccc(F)cc3)C2)c1	·	·	22*	·	·	0	0
COc1ccc(NC(=O)CSc2nc3ccccc3nc2N2CCOCC2)c(OC)c1	-8	7	16*	7	-1	-1	-5
COc1ccc2cc3cc(C(=O)NC(C)C)oc3nc2c1	9	0	5	4	-1	·	·
COc1ccc(C(=O)Nc2ccc(Nc3ccccc3)cc2)cc1[N+](=O)[O-]	9	-2	-4	-4	1	·	·
CCCCN(C(=O)Cc1ccc2c(c1)OCCO2)c1c(N)n(CC(C)C)c(=O)[nH]c1=O	1	-3	1	1	0	·	·
CN(Cc1ccccc1)C(=O)c1ccc2sc([C@@H]3O[C@H](CO)[C@H](O)[C@H](O)[C@H]3O)nc2c1	·	·	21*	·	·	0	1
O=C(CCS(=O)(=O)c1ccc(Cl)cc1)OCC(=O)N1CCCCC1	-33	12	16*	1	0	-1	-2
COc1ccc(OC)c(S(=O)(=O)N(C)CC(=O)Nc2ccccc2OC)c1	11	-4	16*	21	-4	-1	-5
CCOC(=O)C1=C(COC(=O)c2cccc(NC(C)=O)c2)NC(=O)NC1C (stereo not drawn)	-22	9	2	9	-2	·	·
COc1ccccc1N1CCN(C(=O)Cn2c(=O)[nH]c3ccsc3c2=O)CC1	6	-2	0	15	-3	·	·
c1ccc(COc2cccc(CN3CCN(c4ccccn4)CC3)c2)cc1	1	0	36*	-46	8	-1	93*
CC(C)(C)c1ccc(OCC(=O)N2CCN(c3ncccn3)CC2)cc1	-26	0	8	0	0	·	·
Cc1csc2c(N3CCN(C(=S)Nc4ccc(C(F)(F)F)cc4)CC3)ncnc12	-10	4	32*	-8	2	-1	8
CN(C)/C=C1/N=C(c2ccccc2)OC1=O	-6	2	-2	3	-1	·	·
CC(NC(=O)C12CC3CC(CC(O)(C3)C1)C2)c1ccccc1 (stereo not drawn)	2	-1	11	13	-2	·	·
CNC[C@H](O)c1ccc(O)c(O)c1	15	-1	50*	-18	3	0	165*
COC(=O)[C@@]1(Sc2ccc(C)cc2)CC(=O)N[C@@H]1c1ccc(C(F)(F)F)cc1	·	·	15*	·	·	0.8*	3
Oc1ccccc1/C=N/NC(=S)NC1CC2C=CC1C2 (stereo not drawn)	-13	6	8	-38	8	·	·
Cc1cccc(N(C(=O)Cc2cccs2)C(C(=O)NC2CCCC2)c2ccncc2)c1 (stereo not drawn)	-8	2	7	6	-1	·	·
c1cnc(N2CCN(Cc3c[nH]c4ccccc34)CC2)nc1	-9	2	29*	-2	0	-1	93*
COc1cccc(C(=O)NNC(=O)CCN2CCN(c3ccccc3)CC2)c1	-26	6	23*	1	0	-1	48*
